Source: PubChem (National Center for Advancing Translational Sciences (NCATS))
CHX counter – Cycloheximide Counterscreen for Small Molecule Inhibitors of Shiga Toxin | max response, % | actives 12% (n = 300,000) | cell reporter, cycloheximide protein synthesis inhibition counterscreen | AID 2314, 2010; in the data active means max response mostly above about 13%, no sharp cut-off; inactive means mostly below about 14%; further: read at 38.3 µM for the half of the compounds with a filed dose; 0% is about no effect
Shiga inhibitor – A qHTS for Small Molecule Inhibitors of Shiga Toxin; Vero cells, Shiga toxin protein synthesis inhibition reporter; inhibition, % at 38.7 µM; actives 9.2% (n = 290,000); in the data active means inhibition mostly above about 28%, no sharp cut-off; inactive means mostly below about 43%; further: 0% is about no effect
NS1 inh – qHTS Assay for Inhibitors of Influenza NS1 Protein Function | Potency, µM (titrated, usually from 46.1 µM), without a hit: at the top dose activity, positive = more growth | actives 0.4% (n = 270,000); calls by dose curve; further: potency means the concentration at half of the fitted maximal effect; actives are rising curves; nearly all actives have a fitted effect of over 50% in size
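S. cerevisiae expressing influenza A NS1, grown in glucose, washed, then diluted 1:100 into pH 6.0 -URA galactose medium with 23 nl compound. Growth recovery read as OD600; NS1-free strain serves as control.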
LmPK inhibitor – qHTS Assay for Inhibitors of Leishmania Mexicana Pyruvate Kinase (LmPK). AID 1721, 2009. Q27686. actives 0.37% (n = 290,000). Potency, µM (top dose mostly 57.5 µM), for inactives: at the top dose activity change, negative = inhibition, most hits filed as inhibitors. purified LmPK, Kinase-Glo ATP luminescence, 1 h; further: potency means the concentration at half of the fitted maximal effect; on the % scale 0 is the no-effect control and ±100 the full control effect
Target sequence (Q27686 whole entry, looked up): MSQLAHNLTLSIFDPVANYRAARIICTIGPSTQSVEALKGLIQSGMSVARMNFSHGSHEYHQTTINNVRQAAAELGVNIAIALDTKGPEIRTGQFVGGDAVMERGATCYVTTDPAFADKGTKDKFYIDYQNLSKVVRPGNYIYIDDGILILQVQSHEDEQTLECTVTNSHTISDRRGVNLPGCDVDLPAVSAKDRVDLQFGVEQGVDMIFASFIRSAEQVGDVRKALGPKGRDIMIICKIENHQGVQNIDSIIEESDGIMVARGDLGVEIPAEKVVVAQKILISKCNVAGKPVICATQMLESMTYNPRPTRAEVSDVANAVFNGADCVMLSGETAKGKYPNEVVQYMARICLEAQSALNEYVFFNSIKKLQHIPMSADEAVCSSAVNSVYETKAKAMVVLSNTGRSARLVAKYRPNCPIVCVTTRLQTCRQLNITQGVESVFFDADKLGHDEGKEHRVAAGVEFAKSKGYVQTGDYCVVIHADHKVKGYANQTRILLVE
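Pyruvate kinase activity monitored as ATP production (luciferase luminescence). Conditions: 0.1 nM enzyme, 0.5 mM PEP, 0.1 mM ADP, 1 h, RT; normalized against uninhibited and no-enzyme wells.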
FBPA Giardia inh – qHTS Assay for Inhibitors of Fructose-1,6-bisphosphate Aldolase from Giardia Lamblia | Potency, µM (titrated, usually from 59.6 µM), without a hit: at the top dose activity, negative = inhibition, usual class: inhibitors | actives 0.71% (n = 290,000) | purified Giardia FBPA; further: potency means the concentration at half of the fitted maximal effect; on the % scale 0 is the no-effect control and ±100 the full control effect; nearly all actives have a fitted effect of over 55% in size
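Giardia FBPA (40 nM reagent) was preincubated 10 min at RT with compound (up to 57.5 uM final), then substrate plus GAPDH/TPI/NAD/arsenate coupling system with diaphorase/resazurin was added; resorufin fluorescence (525/598 nm) was read after 20 min.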
* marks the source's active call; other numbers are inactive results; i = inactive; u = inconclusive; x = no result shown; [ ] = dose if it differs, or a comment. In the library only some 14% were active in any assay of this set; here they are far more common. Unless noted, the call rests on the fitted dose curve; in most records, active means well fitted curve in the direction sought with a large enough effect; inconclusive means small, poorly fitted or top-dose-only effect, or another doubt; inactive means no such curve, though single readings can be large; an effect the other way counts as inactive or inconclusive.

SMILES	CHX counter	Shiga inhibitor	NS1 inh	LmPK inhibitor	FBPA Giardia inh
Nc1ccccc1N=Nc1ccccc1N	44*	51*	-53%	-8%	5%
COC(=O)c1ccccc1S(=O)(=O)N1CCc2nc(-c3ccccc3)c3c(c2C1)CO[C@@H](C)C3	x	x	x	2%[11.5 µM]	1%[12.9 µM]
Cn1c2ccccc2c2cnn(CC(=O)N3CCCCC3)c(=O)c21	17*	30	-4%	0%	-3%
CC1CCOC(c2coc3ccccc3c2=O)O1 (stereo unspecified)	59*	54*	3%	u	2%
COc1ccc(NC(=S)c2ccc3ccccc3n2)cc1	45*	60*	-3%	2%	-10%
Cc1cc(C)n2nc(C(=O)OCC(=O)Nc3ccc4c(c3)OCO4)nc2n1	3	-8	-1%	-2%	-5%
CN(C)C(=O)c1cc(C(=O)c2ccccc2Br)c[nH]1	11	48	2%	-2%	-3%
O=C(Nc1ccc(S(=O)(=O)N2CCOCC2)cc1)c1ccccc1Br	1	-12	-10%	1%	2%
O=C(CCc1ccccc1)Nc1cccnc1	13*	104*	1%	-3%	4%
CC/C=C\C[C@H]1C(=O)CC[C@@H]1CC(=O)O	x	x	x	x	-1%
O=C(/C=C/Nc1ccccc1)C(F)(F)F	6	4	x	6%	2%
CC1SC(=NC(=O)c2ccncc2)NC1=O (stereo unspecified)	-1	-9	11%	2%	-11%
Cc1c(O)ccc(C(=O)COc2ccc(F)cc2)c1O	38*	i	-34%	0%	-1%
CC(=O)C(C(c1ccccc1)c1c[nH]c2ccccc12)[N+](=O)[O-] (stereo unspecified)	-4	-12	7%	2%	15%
CC(=O)N1CSCC1C(=O)NNS(=O)(=O)c1ccccc1 (stereo unspecified)	-1	-4	0%	1%	1%
CC(=O)NCCc1nc2cc(NC(=O)Nc3ccccc3)ccc2n1C	1	4	1%	1%	-7%
CC(C)C[C@H](CO)Nc1nc(Nc2cccc(Cl)c2)c2ncn(C(C)C)c2n1	23*	42*	-2%	0%	-7%
C=C1CCN(C(CC(C)C)C(=O)NCc2ccc(Cl)c(Cl)c2)S(=O)(=O)c2ccccc21 (stereo unspecified)	-2	-9	x	x	-10%
COc1ccccc1C(=O)NNC(=O)c1ccc(Cl)cc1	17*	21	-4%	1%	-6%
CN(CCc1ccc(Cl)c(Cl)c1)CCN1CCCC1	x	x	x	x	5%
Cc1ccc(SCc2nc(-c3ccccc3)no2)cc1	28*	12	0%	-1%	-6%
OCCN1CCN(CC(O)COc2ccc(-c3ccccc3)cc2)CC1 (stereo unspecified)	32*	74*	-6%	3%	-9%
COc1ccc(NC(=O)C2C(c3ccccc3)C2(Cl)Cl)cc1 (stereo unspecified)	7	2	-3%	1%	-2%
Nc1nonc1-n1nnc(C(=O)N/N=C/c2ccc(OCc3ccccc3F)cc2)c1CNc1ccccc1	17*	18	-24%	-3%	8%
O=C(NC1CCN(Cc2ccccc2)CC1)c1ccc2c(c1)OCCCO2	7	14	-1%	-1%	7%
SMILES	CHX counter	Shiga inhibitor	NS1 inh	LmPK inhibitor	FBPA Giardia inh
COc1ccc(OCC2Cc3c(-c4ccccc4)nc4c(c3CO2)CN(CCOc2ccccc2)CC4)cc1 (stereo unspecified)	x	x	x	x	0%[12.9 µM]
CC(C)(C)C1CCC2(CC1)SCC(=O)N2c1ccccc1 (stereo unspecified)	1	-3	u	-1%	x
Cc1cc(OCC(=O)N2CCCCCC2)ccc1[N+](=O)[O-]	43*	17	-4%	-2%	-2%
O=C(CNc1ccc(F)cc1)c1ccccc1	23*	52	-1%	u	0%
CN(c1ccccc1)c1nc(N)c([N+](=O)[O-])c(Nc2ccc(F)cc2)n1	7	-5	0%	0%	-5%
COc1ccc(CCCn2ncc3c2nc(N)n2nc(-c4ccco4)nc32)cc1	7	4	x	x	-4%
O=C(Nc1cccc([N+](=O)[O-])c1)Nc1cccc([N+](=O)[O-])c1	7	-5	x	-1%	-7%
O=C(CSc1ncccc1C(=O)Oc1ccccc1Cl)Nc1ccccc1Cl	20	64*	x	x	x
Cc1c(C(=O)Nc2ccccc2F)cnn1-c1ccccc1	57*	80*	-44%	-8%	6%
COc1ccc(NC(=O)c2cnc(SC)nc2)cc1	32*	41	-8%	-2%	-2%
COc1ccc(OCc2cc(C(=O)NCC3CCCCO3)no2)c(Cl)c1 (stereo unspecified)	46*	74*	-28%	-2%	3%
O=c1c(Cl)c(Nc2cccc(Cl)c2)cnn1-c1nc2ccccc2s1	88*	69*	7%	-20%	3%
COc1ccc(C(=O)NCC(=O)OCC(=O)Nc2ccc(C)c(S(=O)(=O)N(C)C)c2)cc1OC	-3	-2	-10%	4%	5%
CC(=O)Oc1ccc(C(=O)NCCc2ccccc2)cc1	15*	36	x	-5%	-2%
COC(=O)C[C@H]1c2ccccc2C2=C(C[C@@H](C)[C@H]3C(=O)NC(=O)[C@@H]23)N1C(=O)OC	x	x	x	2%[11.5 µM]	6%[12.9 µM]
CNc1nc(SC)n(C)c(=O)c1N=O	-5	-10	1%	-1%	-5%
CCOC(=O)C(=CN=C(N)Nc1nc2ccccc2o1)C(=O)OCC	14*	31*	4%	1%	-27%
Cc1nc(Nc2ccc3c(c2)OCCO3)c2oc3ccccc3c2n1	26*	83*	-129%	-3%	-11%
COc1ccccc1C(=O)N/C(=C\c1cn(S(=O)(=O)N(C)C)c2ccccc12)C(=O)NCCCN1CCOCC1	7	-18	-2%	-3%	0%
CCN(CC)c1ccc(NC(=O)Nc2ccccc2C(F)(F)F)cc1	24	42*	12%	4%	u
Cc1cccc(-c2cccc(NC(=O)C3CCCN(C(=O)c4cccnc4)C3)c2)c1 (stereo unspecified)	2	-4	7%	-9%	x
N/C(=N\OC(=O)Cc1cccs1)c1cccc([N+](=O)[O-])c1	26*	44*	4%	-2%	0%
COCCN1Cc2cccc(C(=O)Nc3cccc(-c4nc5ccccc5[nH]4)c3)c2C1=O	48*	105	5%	3%	2%
Cc1nnc(NC(=O)Cc2cccs2)s1	-8	-14	-1%	-6%	1%
O=C(Nc1ccc(F)cc1)/C(Cl)=C/c1ccccc1	40*	62*	-10%	-18%	-8%
SMILES	CHX counter	Shiga inhibitor	NS1 inh	LmPK inhibitor	FBPA Giardia inh
COCc1nnc(NC(=O)C2CCN(C(=O)c3ccco3)CC2)s1	1	-3	-6%	2%	1%
CC(C)(C)C1CCC(=NNC(=O)CN(c2ccccc2)S(C)(=O)=O)CC1 (stereo unspecified)	43*	90*	8%	5%	-2%
Nn1c(SCc2ccc(F)cc2)nnc1-c1ccccn1	34*	68*	0%	-4%	1%
CCOC(=O)C1CCN(C(=O)c2cccs2)CC1	-2	5	2%	4%	5%
Oc1ccc(Br)cc1/C=N/n1c(-c2ccccc2)n[nH]c1=S	-1	-3	7%	3%	-6%
O=S(=O)(c1ccccc1)N1CCC2(CCN(C(c3ccccc3)c3ccccc3)CC2)CC1	x	x	x	x	-1%
